# From PubChem
# A selection: hits, their analogues and other compounds. The true share with any hit is near 8.8%.
# HTT ATP protect = cytoprotection in Huntington HTT-Q103 PC12 cell model; PC12 HTT-Q103 induced, cytoprotection, ATP luminescence, 40 h; Potency, µM (top dose mostly 56.4 µM), usual class: activators; 0.14% of 230,000 active; AID 1471; active = well fitted curve in the direction sought with a large enough effect; inconclusive = small, poorly fitted or top-dose-only effect, or another doubt; inactive = no such curve, though single readings can be large; an effect the other way counts as inactive or inconclusive; note: nearly all actives have a fitted effect of over 45% in size
#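 PC12 cells with ecdysone-inducible HTT exon 1 Q103-GFP, induced with 100 nM tebufenozide and co-treated with library compounds in a dose series (1536-well, 1500 cells/well). Cytoprotection read as ATP content by ATPlite luminescence.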
# LMNA splice mod = modulators of lamin A splicing | AID 1487 | HeLa LMNA splicing GFP/RFP minigene ratio, 48 h | 0.01% of 200,000 active | Potency, µM (series often up to 46.1 µM), hits mostly inhibitors; active = well fitted inhibition curve with a large enough effect in the signal ratio, with a control signal flat, not every such curve was filed as active; inconclusive = small, poorly fitted or top-dose-only effect, or effect the other way, or a change in a side signal; the % refers to the signal ratio
#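 S3 HeLa cells stably expressing lamin A-EGFP splicing minigene plus DsRed2, 600 cells/well, 48 h compound exposure at 37C. Laser-scanning cytometry; analysed as GFP (500-530 nm)/RFP (575-640 nm) total intensity ratio; 0.5% DMSO vehicle.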
# HPGD block = inhibitors of human 15-hydroxyprostaglandin dehydrogenase (HPGD) | 4.3% of 150,000 active | AID 894 | purified HPGD, NADH fluorescence kinetic, PGE2 substrate | Potency, µM, most hits filed as inhibitors
#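 NADH formation kinetics: reaction with 30 uM PGE2 and 1 mM NAD+ (final), 20 nM enzyme, Tris-HCl pH 8 with Tween 20, after 15 min compound preincubation at room temperature. Fluorescence change, last versus first of five reads.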
# HTT aggregate = inhibitors of mutant huntingtin aggregate formation in PC12 cells; PC12 HttQ103-GFP aggregates, Acumen cytometry, 40 h; Potency, µM (doses to about 46.1 µM), hits mostly inhibitors; 1.1% of 220,000 active; AID 1688; active = well fitted curve in the direction sought with a large enough effect; inconclusive = small, poorly fitted or top-dose-only effect, or another doubt; inactive = no such curve, though single readings can be large; an effect the other way counts as inactive or inconclusive; note: nearly all actives have a fitted effect of over 60% in size
#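 Ecdysone-promoter PC12 model expressing HTT exon 1 Q103 fused to GFP, induced by tebufenozide at 100 nM final. Compounds titrated; aggregates sized 1–25 µm scored on a 488 nm laser cytometer.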
# ALDH1A1 block = blocks purified human ALDH1A1 activity; Purified ALDH1A1, NADH fluorescence, propionaldehyde substrate; Potency, µM (top dose mostly 75.3 µM), hits mostly inhibitors; 7.3% of 220,000 active; AID 1030
# Target sequence (P00352 whole entry, looked up): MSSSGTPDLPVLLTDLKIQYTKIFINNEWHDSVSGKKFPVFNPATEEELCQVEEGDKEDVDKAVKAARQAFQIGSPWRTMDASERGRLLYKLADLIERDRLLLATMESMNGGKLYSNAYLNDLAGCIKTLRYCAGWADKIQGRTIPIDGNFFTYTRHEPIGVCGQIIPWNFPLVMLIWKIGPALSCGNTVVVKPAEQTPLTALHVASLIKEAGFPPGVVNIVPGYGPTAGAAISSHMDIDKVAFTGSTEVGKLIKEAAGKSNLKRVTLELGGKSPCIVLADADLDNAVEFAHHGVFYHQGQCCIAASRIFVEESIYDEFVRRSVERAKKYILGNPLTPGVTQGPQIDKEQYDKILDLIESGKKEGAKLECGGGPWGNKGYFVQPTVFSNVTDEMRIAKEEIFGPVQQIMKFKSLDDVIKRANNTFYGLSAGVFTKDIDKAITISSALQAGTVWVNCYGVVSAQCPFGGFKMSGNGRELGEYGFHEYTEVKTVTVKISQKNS
# A number is an active result; . = inactive; ? = inconclusive; / = no result given; [ ] = remark or other dose. Unless noted, calls come from the whole dose curve; as a rule, active = well fitted inhibition curve with a large enough effect (not every such curve was filed as active); inconclusive = small, poorly fitted or top-dose-only effect, or another doubt; inactive = no such curve, though single readings can be large or run the other way.
SMILES,HTT ATP protect,LMNA splice mod,HPGD block,HTT aggregate,ALDH1A1 block
CCOC(=O)c1ccccc1NC(=O)c1cnn(-c2ccc(OC)cc2)c1C1CCN(C(=O)OC(C)(C)C)CC1,/,.,/,/,/
CCOc1cc2[nH]c(=O)n(Cc3ccc(C(=O)N4CCN(c5cccc(Cl)c5)CC4)cc3)c(=O)c2cc1OCC,/,.,/,/,/
COc1ccc(NC(=O)CCN2C(=O)c3ccc([N+](=O)[O-])cc3C2=O)c(OC)c1,/,.,.,.,20µM
CN(C1CCCCC1)S(=O)(=O)c1ccc(NC(=S)NC(=O)c2cccs2)cc1,.,?,.,?,22µM
Cn1cnnc1SCC(=O)Nc1ccc2nc(SCc3cccc4ccccc34)sc2c1,.[10 µM],?,.,?,14.1µM
O=C(Nc1nc(=S)ss1)c1c(F)cccc1F,.,.,?,.,22µM
CC(=O)[C@H]1[C@H]2[C@H](C(=O)[C@@H]3OC[C@H]2O3)[C@@H]2c3ccccc3C=CN12,.,/,/,/,/
COc1cc(NS(=O)(=O)c2ccc(NC(=S)NC(=O)c3cccs3)cc2)nc(OC)n1,.[10 µM],.,.,.,?
O=C(c1cnccn1)N1CCC2(CC1)CN(c1ncccn1)C2,.,/,?,/,?
COc1ccccc1N1CCN(C(=O)c2ccc3nc(-c4ccco4)c(-c4ccco4)nc3c2)CC1,.[0.074 µM],?,.,.,13µM
COc1ccc(CC(=S)N2CCOCC2)cc1,.[10 µM],.,?,.,8.9µM
CCS(=O)(=O)N1CCC(C(=O)NCCC(C)C)CC1,/,.,/,/,/
O=C(NCC1CCCO1)/C(=C/c1cn(-c2ccccc2)nc1-c1cccnc1)NC(=O)c1ccccc1 (stereo unspecified),.,.,/,.,0.56µM
CCCOCC(C)OCC(C)O (stereo unspecified),.,/,.,/,.
CCOc1ccc(Cn2c(CNS(=O)(=O)c3ccc(Cl)s3)nc3cccnc32)cc1,/,.,/,/,/
Oc1ccc(/C=N/NC2=NCCCCC2)cc1,.,.,?,.[9.22 µM],18µM
Cc1cc(N=NC(=O)c2ccccc2)ccc1O,.[10 µM],.,/,.,22µM
NC(CS)C(=O)O (stereo unspecified),.,?,/,.,/
Cc1cccc(N2CCN(C(=O)Cn3ncc4c([nH]c5ccccc54)c3=O)CC2C)c1 (stereo unspecified),/,.,/,/,/
CCN1CCN(C(c2ccccc2Cl)c2c(O)cc(C)n(CCOC)c2=O)CC1 (stereo unspecified),/,.,/,/,/
CC(C)(C)Cc1nnc(NC(=O)Cc2ccc([N+](=O)[O-])cc2)s1,.[10 µM],.,14µM,.,11µM
CN(C)S(=O)(=O)c1cccc(-c2nn(-c3ccccc3)cc2/C=C2\SC(=S)NC2=O)c1,.[10 µM],?,16µM,?,.
Cc1ccc(CNC(=O)CCCN2C(=O)c3cccnc3Oc3ccc(Cl)cc32)cc1,/,.,/,/,/
COc1cccc(NC(=O)Nc2cccc(C(=O)O)c2)c1,.[10 µM],.,/,.[9.22 µM],.
Nc1ncnc(Sc2ccccc2)c1[N+](=O)[O-],.[10 µM],?,.,.,.
SMILES,HTT ATP protect,LMNA splice mod,HPGD block,HTT aggregate,ALDH1A1 block
CCCn1c(C)nc2c(NC3CCCCC3)nc(C)nc21,.,/,.,/,.
O=C(NCCSc1c[nH]c2ccccc12)c1ccco1,.,.,16µM,.,.
CC(CCc1ccco1)NC(=O)CSc1cc(=O)n(C)c2ccccc12 (stereo unspecified),.,.,25µM,.,?
CN(C(=O)COC(=O)c1nc(Cl)c(Cl)c(Cl)c1Cl)C1CCS(=O)(=O)C1 (stereo unspecified),.,/,/,.,.
CCCNC(=O)Cn1c(=O)n(CC2CCC(C(=O)NC)CC2)c(=O)c2sccc21 (stereo unspecified),/,.,/,/,/
COc1ccc(C(C)=O)cc1COC(=O)c1cc(C)oc1C,.[0.074 µM],.,.,.,17.8µM
C=C(C)C1Cc2nc(N)nc(C)c2C1 (stereo unspecified),.,.,?,.,?
CCCc1nc(SC)ncc1C(=O)N1CCN(c2ccc(Cl)cc2)CC1,/,.,/,/,/
CCC1=C2CC[C@H]3C(=O)N(c4ccccc4)C(=O)[C@H]3[C@H]2[C@@]2(C)C(=O)N(Cc3ccccc3)C(=O)N2C1=O,.,/,.,/,20µM
COc1ccc(-n2ncc3c(NCc4cccs4)ncnc32)cc1,.,.,?,.,?
COC(=O)CSc1nnc(-c2ccc(NS(=O)(=O)c3ccccc3)cc2)o1,.,.,18µM,.,.
CCOc1ccc(N(CC(=O)Nc2ccc(OC)cc2)S(C)(=O)=O)cc1,.[10 µM],.,.,.,18µM
CCN(CC)CCN(C(=O)c1ccco1)c1nc2ccc(Br)cc2s1,/,.,/,/,/
Clc1cccc(Cl)c1/C=N\Nc1nccs1,.,.,7.94µM,.,?
CS(=O)(=O)N(Cc1ccc(C(=O)NCCSCc2ccco2)cc1)c1ccccc1,.[10 µM],.,?,.,.
CN1CCN(c2ncc3nc(-c4cccs4)c(=O)n(Cc4ccc(F)cc4)c3n2)CC1,.,.,/,/,.
